The values that follow come from PubChem BioAssay.

A short description of experiment [1]: compounds binding Alexa647 anti-His antibody – biochemical, small-molecule microarray, 635 nm fluorescence, artefact control for SMM control protein annotation, primary screen (AID 1128).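 Also: score merges feature fluorescence with signal-to-noise for each printed compound spot.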 To be noted: higher = more signal.
The test system of experiment [2] is Human papillomavirus type 1a E7 protein (residues 1-88). The experiment in a line: HPV1a E7 small-molecule binders, primary screen, biochemical, small-molecule microarray, residues 1-88, 635 nm (AID 1129). As to conditions: small-molecule microarray binding, fluorescence 635 nm; higher = more signal.
Experiment [3] deals with Focal adhesion kinase 1 (Homo sapiens) (UniProt Q05397). The experiment in a line: PTK2 protein binding on printed compound slides – biochemical, small-molecule microarray, 635/667 nm fluorescence, BSA, DTT, primary screen (AID 1130).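 Also: composite of spot emission at 667 nm and signal to noise over triplicate slides.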 As to conditions: 635 nm fluorescence, higher = more signal.
Experiment [4] relates to Fibrinogen (Alexa647-labelled). The experiment is described as follows: Alexa647-fibrinogen binding to printed small molecules – biochemical, small-molecule microarray, 635/667 nm fluorescence, artefact control for SMM control-protein annotation, profiling panel (AID 1131).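 Also: z-score merges 667 nm fluorescence with per-spot signal-to-noise over triplicate slides.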 To be noted: fibrinogen-A647 binding fluorescence, higher = more signal.
Experiment [5] concerns the target Follistatin (Homo sapiens) (UniProt P19883). The experiment in a line: FST protein binding to printed compounds – biochemical, small-molecule microarray, 635/667 nm fluorescence, primary screen (AID 1132). To be noted: 635 nm fluorescence, higher = more signal.
Experiment [6] deals with Fibroblast growth factor 2 (Homo sapiens) (UniProt P09038). The experiment in a line: basic fibroblast growth factor binding to printed compounds – biochemical, small-molecule microarray, 635/667 nm fluorescence, primary screen (AID 1133). As to conditions: FGF2, fluorescence 635/667, higher = more signal.
A short description of experiment [7]: JC-1 mitochondrial potential readout, lung cancer cells – cell-based, A549, JC-1 fluorescence, basal, 24 h, 100 nL, profiling panel (AID 1138).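 Also: A549 lung adenocarcinoma cells under basal conditions with no added stimulus; test concentration not given here.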 To be noted: higher = more signal.
The subject of the next experiment is Lefty1. The experiment in a line: Lefty1 protein binding to printed compounds – biochemical, small-molecule microarray, 635/667 nm fluorescence, primary screen (AID 1139). To be noted: fluorescence 635/667, higher = more signal.
The subject of experiment [8] is wheat germ agglutinin (Triticum aestivum), Alexa647-labelled. The experiment in a line: Alexa647-WGA lectin binding to printed small molecules – biochemical, small-molecule microarray, 635/667 nm fluorescence, artefact control for SMM control-protein annotation, profiling panel (AID 1140).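 Also: score merges 667 nm feature emission with signal to noise over triplicate slides.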 To be noted: WGA-A647 binding, 635 nm fluorescence, higher = more signal.
For experiment [9], the target named is Luciferin 4-monooxygenase (Photinus pyralis) (UniProt P08659). The experiment is described as follows: inhibition of purified Photinus pyralis luciferase – biochemical, luminescence, purified enzyme, 2006 set, primary screen (AID 1141).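 Also: cell-free assay with purified firefly luciferase at 100 ng per well in PBS; test concentration not given here.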 To be noted: purified firefly luciferase, SteadyGlo luminescence, 30 min; higher = more signal, called active from +8 up or from −8 down.

Experiment [10] relates to Wnt5a (protein binding on small-molecule microarray). The experiment is described as follows: small molecules binding Wnt5a protein – biophysical, small-molecule microarray, 635/667 nm fluorescence, primary screen (AID 1142).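 Also: fluorescence read at 667 nm with signal to noise per printed feature.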 To be noted: 635 nm fluorescence, higher = more signal.
Experiment [11] in a line: ATP-based viability of Huh7 replicon cells – cell-based, CellTiter-Glo luminescence, basal, 48 h, cytotoxicity control for HCV replication inhibitor project, primary screen (AID 1143).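 Also: Huh7 hepatoma cells carrying a hepatitis C replication reporter with no stimulus; test concentration not given here.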 To be noted: higher = more signal, called active from +8 up or from −8 down. On the technique in general: In antiviral work, replicon cells carry a viral genome segment that copies itself.
Experiment [12] is described as follows: Pseudomonas biofilm growth suppression – PAO1 strain, BacTiter-Glo luminescence, LB-PBS, primary screen (AID 1144). To be noted: P. aeruginosa PAO1 biofilm, 12 h, higher = more signal.
Experiment [13] is described as follows: basal CRE-LacZ reporter activity in PC12 – cell-based, unstimulated, primary screen (AID 1145). As to conditions: no forskolin, luminescence, 4.5 h, higher = more signal, called active from +8 up or from −8 down.
The nature of experiment [14]: forskolin-driven CRE-LacZ activity in PC12 – cell-based, CRE-LacZ reporter, forskolin-stimulated, primary screen (AID 1146).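 Also: PC12 cells with 6xCRE LacZ reporter stimulated by forskolin 10 µM; beta-galactosidase reporter signal reflecting CREB driven transcription.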 As to conditions: luminescence, 4.5 h, higher = more signal, called active from +8 up or from −8 down.
Experiment [15] deals with Streptavidin (Streptomyces avidinii) (UniProt P22629). The experiment in a line: compounds binding control protein streptavidin – biophysical, small-molecule microarray, 635/667 nm fluorescence, artefact control for SMM compound annotation, primary screen (AID 1147).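 Also: signal reflects streptavidin binding to arrayed compounds as a control protein.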 As to conditions: higher = more signal.
Experiment [16] is described as follows: probe aInhba binding on compound microarray – biochemical, small-molecule microarray, 635/667 nm fluorescence, primary screen (AID 1148).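 Also: score merges 667nm spot fluorescence with signal-to-noise for antibody binding to printed compounds.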 As to conditions: higher = more signal.
The target in experiment [17] is Torsin-1A (Homo sapiens) (UniProt O14656). The experiment in a line: TOR1A wild-type binding on microarray – cell lysate, small-molecule microarray, lysate, 635/667 nm, primary screen (AID 1149). As to conditions: COS7 hTOR1A-WT lysate, 635 nm fluorescence, higher = more signal.
The target is the same in experiment [18]. The experiment in a line: torsin A mutant lysate binding on microarrays – cell lysate, small-molecule microarray, COS7 lysate, 635/667 nm fluorescence, primary screen (AID 1150).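 Also: score pools 667 nm emission and signal to noise measuring lysate protein binding.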 To be noted: COS7 hTOR1A mutant lysate, 635 nm fluorescence, higher = more signal.
In experiment [19] the test system is Sonic hedgehog protein (Shh). The experiment is described as follows: Sonic hedgehog microarray binding compounds – biochemical, small-molecule microarray, 635/667 nm fluorescence, primary screen (AID 1151).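 Also: Shh protein binding to compounds spotted on small-molecule microarray slides; score combines spot fluorescence intensity with signal-to-noise across triplicate slides.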 As to conditions: 635 nm fluorescence, higher = more signal.

SMILES strings stand for the structures. Calls of active or inactive are those of the source. Unless noted, no rule for the calls is given here.

Sequence of Focal adhesion kinase 1 (Homo sapiens) (Q05397 whole entry, looked up): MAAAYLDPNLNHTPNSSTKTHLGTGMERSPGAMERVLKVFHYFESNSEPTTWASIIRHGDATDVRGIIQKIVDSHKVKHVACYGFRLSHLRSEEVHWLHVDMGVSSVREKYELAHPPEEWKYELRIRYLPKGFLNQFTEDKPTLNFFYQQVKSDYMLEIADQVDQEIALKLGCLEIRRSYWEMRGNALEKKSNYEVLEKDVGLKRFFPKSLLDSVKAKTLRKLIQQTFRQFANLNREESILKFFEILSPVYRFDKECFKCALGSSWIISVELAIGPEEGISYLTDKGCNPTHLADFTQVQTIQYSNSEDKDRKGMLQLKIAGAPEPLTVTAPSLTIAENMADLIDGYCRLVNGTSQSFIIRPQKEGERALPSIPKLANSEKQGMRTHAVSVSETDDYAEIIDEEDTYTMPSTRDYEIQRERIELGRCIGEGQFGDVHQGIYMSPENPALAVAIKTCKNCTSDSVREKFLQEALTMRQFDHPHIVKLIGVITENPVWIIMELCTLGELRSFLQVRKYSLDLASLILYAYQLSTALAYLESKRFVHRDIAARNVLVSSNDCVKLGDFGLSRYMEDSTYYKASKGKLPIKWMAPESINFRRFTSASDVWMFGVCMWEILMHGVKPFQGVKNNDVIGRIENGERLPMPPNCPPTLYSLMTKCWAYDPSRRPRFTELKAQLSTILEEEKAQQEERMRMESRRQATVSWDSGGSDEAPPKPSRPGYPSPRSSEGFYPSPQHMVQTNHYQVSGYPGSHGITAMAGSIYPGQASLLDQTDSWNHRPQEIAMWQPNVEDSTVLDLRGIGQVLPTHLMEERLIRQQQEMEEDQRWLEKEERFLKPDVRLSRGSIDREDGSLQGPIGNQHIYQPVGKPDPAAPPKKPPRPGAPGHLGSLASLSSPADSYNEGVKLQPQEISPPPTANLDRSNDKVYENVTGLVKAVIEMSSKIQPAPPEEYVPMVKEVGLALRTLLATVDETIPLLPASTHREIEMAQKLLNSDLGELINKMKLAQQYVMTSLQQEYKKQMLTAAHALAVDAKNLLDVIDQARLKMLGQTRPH
Sequence of Follistatin (Homo sapiens) (P19883 whole entry, looked up): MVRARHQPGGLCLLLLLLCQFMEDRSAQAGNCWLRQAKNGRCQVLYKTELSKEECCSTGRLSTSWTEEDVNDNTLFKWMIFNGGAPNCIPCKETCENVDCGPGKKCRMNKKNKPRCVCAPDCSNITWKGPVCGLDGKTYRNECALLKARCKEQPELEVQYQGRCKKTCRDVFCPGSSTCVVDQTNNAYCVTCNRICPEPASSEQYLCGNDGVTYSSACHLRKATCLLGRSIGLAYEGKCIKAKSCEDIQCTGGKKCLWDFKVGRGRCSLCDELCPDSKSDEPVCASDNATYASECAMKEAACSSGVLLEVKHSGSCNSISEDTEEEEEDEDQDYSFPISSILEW
Sequence of Streptavidin (Streptomyces avidinii) (P22629 whole entry, looked up): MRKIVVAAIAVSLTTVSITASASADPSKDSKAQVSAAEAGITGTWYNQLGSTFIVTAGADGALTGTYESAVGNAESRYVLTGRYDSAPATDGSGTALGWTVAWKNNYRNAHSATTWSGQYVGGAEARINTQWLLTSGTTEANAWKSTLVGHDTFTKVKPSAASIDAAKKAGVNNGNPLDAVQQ
Sequence of Luciferin 4-monooxygenase (Photinus pyralis) (P08659 whole entry, looked up): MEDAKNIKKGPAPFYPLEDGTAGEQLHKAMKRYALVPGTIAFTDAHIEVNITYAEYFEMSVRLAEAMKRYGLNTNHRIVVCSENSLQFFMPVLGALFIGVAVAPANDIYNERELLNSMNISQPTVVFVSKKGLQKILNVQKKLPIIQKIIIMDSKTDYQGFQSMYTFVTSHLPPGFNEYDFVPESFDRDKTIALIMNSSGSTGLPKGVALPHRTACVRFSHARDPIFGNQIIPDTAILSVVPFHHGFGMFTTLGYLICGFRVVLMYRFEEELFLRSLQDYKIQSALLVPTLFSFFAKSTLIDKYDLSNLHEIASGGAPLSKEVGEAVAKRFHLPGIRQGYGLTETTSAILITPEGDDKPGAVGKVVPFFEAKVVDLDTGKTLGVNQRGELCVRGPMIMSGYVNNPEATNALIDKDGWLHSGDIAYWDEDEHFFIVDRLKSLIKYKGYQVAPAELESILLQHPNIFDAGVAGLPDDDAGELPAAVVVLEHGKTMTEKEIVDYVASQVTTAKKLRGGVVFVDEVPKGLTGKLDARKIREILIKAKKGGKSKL
Sequence of Fibroblast growth factor 2 (Homo sapiens) (P09038 whole entry, looked up): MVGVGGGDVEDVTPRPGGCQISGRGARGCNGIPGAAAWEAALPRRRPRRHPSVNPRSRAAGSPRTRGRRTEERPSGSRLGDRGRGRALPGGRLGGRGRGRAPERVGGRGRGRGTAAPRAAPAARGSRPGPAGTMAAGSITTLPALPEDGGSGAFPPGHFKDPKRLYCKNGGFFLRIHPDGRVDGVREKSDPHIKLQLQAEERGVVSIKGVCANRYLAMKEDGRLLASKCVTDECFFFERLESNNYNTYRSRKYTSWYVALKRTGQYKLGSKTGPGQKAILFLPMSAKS
Sequence of Torsin-1A (Homo sapiens) (O14656 whole entry, looked up): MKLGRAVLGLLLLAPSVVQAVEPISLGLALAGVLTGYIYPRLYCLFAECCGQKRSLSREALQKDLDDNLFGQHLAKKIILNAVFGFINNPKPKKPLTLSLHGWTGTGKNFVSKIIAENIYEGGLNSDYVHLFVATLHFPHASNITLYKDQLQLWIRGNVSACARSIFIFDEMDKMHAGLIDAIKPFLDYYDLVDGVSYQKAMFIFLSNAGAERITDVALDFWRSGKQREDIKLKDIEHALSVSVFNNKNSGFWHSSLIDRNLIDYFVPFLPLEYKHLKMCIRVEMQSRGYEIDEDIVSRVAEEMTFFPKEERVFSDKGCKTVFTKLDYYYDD

`COC(=O)C[C@H]1O[C@]2(C(=O)N(C)c3ccccc32)[C@@H](C)[C@@H]1[Si](C)(C)c1ccc(C)cc1`: the composite z-score in [1] was found to be 0.522; in experiment [2], 1.12; in experiment [3], 0.342; in experiment [4], 0.343; in [5], 0.498; in [6], 0.148. In addition, the composite z-score in the experiment on Lefty1 was 0.818; in [8], 0.255; in experiment [10], 0.139; in experiment [15], 0.0785; in experiment [16], -0.0403; with Torsin-1A (Homo sapiens) [17], 0.559. Moreover, the composite z-score was determined as 0.346 with Torsin-1A (Homo sapiens) [18] and 0.763 in experiment [19]. Also, the z-score in [7] was 0.557; in [9] it was -0.507 (inactive); in experiment [11], -3.88 (inactive); in experiment [12] it was 0.92 (inactive); in experiment [13], 1.31 (inactive); in [14], -0.73 (inactive).

On to `CCOC(=O)C1=C[C@@H](c2ccccc2)N(S(=O)(=O)c2ccc(C)cc2)[C@H]1c1cccc(Cl)c1`, for which the composite z-score amounted to 2.44 in experiment [1]; 1.17 in [2]; 0.283 in [3]; 0.612 in experiment [4]; 0.938 in experiment [5]; 0.111 in experiment [6]. In addition, the composite z-score with Lefty1 was determined as 0.465; in [8] it was 1.31; in [10], 0.55; in [15], 1.34; in [16], 0.351; with Torsin-1A (Homo sapiens) [17] it was 0.631. The composite z-score was found to be 0.569 in the experiment with Torsin-1A (Homo sapiens) [18] and 0.319 in experiment [19]. In addition, the z-score was 3.78 in experiment [7]; 1.18 (inactive) in [9]; -3.89 (inactive) in experiment [11]; 1.51 (inactive) in experiment [12]; 0.182 (inactive) in experiment [13]; -0.451 (inactive) in experiment [14].

`O=C1O[C@@H](c2ccccc2)[C@@H](c2ccccc2)N2[C@@H](c3ccccc3OCCO)[C@]3(C(=O)Nc4ccc(C#CC5=CCCCC5)cc43)[C@@H](C(=O)NC[C@H](O)c3ccccc3)[C@H]12`: the composite z-score was found to be 1.08 in experiment [1]; 1.13 in [2]; 0.0363 in [3]; 0.883 in [4]; 0.961 in experiment [5]; 1.51 in experiment [6]. For the same compound, the composite z-score was 1.02 in the experiment on Lefty1; -0.186 in experiment [8]; 0.361 in [10]; 0.625 in [15]; 0.162 in [16]; 0.385 with Torsin-1A (Homo sapiens) [17]. The composite z-score was -0.0373 with Torsin-1A (Homo sapiens) [18] and 1.99 in experiment [19]. The z-score in experiment [7] is -1.69; in experiment [9], -1.32 (inactive); in experiment [11], -6.39 (inactive); in [12], -0.534 (inactive); in [13], -1.56 (inactive); in experiment [14], -1.15 (inactive).

`O=C1c2ccccc2[C@@]2(Cc3ccccc3N(C3CC3)C2=O)[C@H](c2ccc(CO)cc2)N1C1CCCCC1`: the composite z-score in experiment [1] is -1.14; in experiment [2], -0.729; in experiment [3], -0.375; in experiment [4], -0.624; in [5], -0.667; in experiment [6], -0.329. Further, the composite z-score with Lefty1 is -0.825; in [8] it was 0.637; in experiment [10] it was -0.157; in experiment [15], -0.885; in [16], -0.0791; with Torsin-1A (Homo sapiens) [17] it was -0.822. Further, the composite z-score is -0.928 in the experiment with Torsin-1A (Homo sapiens) [18] and -0.309 in [19]. For the same compound, the z-score in experiment [7] was 0.306; in [9] it was 0.429 (inactive); in [11], 0.0786 (inactive); in [12], 0.122 (inactive); in experiment [13] it was 0.145 (inactive); in experiment [14] it was 0.428 (inactive).

`COC(=O)[C@]1(CCS(=O)(=O)c2ccccc2)N=C(c2ccc(OCCCO)cc2)O[C@@H]1c1ccccc1CN=[N+]=[N-]`: the composite z-score in [1] turned out to be 1.15; in [2] it was 1.23; in experiment [3], 1.34; in [4], 0.954; in [5], 1.35; in experiment [6], 0.807. Besides, the composite z-score with Lefty1 was determined as 0.293; in experiment [8] it was 0.528; in [10] it was 0.419; in [15] it was 0.379; in experiment [16], 0.0655; with Torsin-1A (Homo sapiens) [17] it was 1.33. Moreover, the composite z-score was 0.69 with Torsin-1A (Homo sapiens) [18] and 0.738 in [19]. The z-score is 0.332 in experiment [7]; -0.587 (inactive) in experiment [9]; -4.23 (inactive) in experiment [11]; -0.32 (inactive) in [12]; 1.73 (inactive) in [13]; -1.37 (inactive) in experiment [14].
